Measurements from PubChem BioAssay.
The source made the active and inactive calls.

Tests used:
Albumin (Bos taurus) = Albumin (Bos taurus) (UniProt P02769); experiment: bovine serum albumin binders on microarray, profiling panel, artefact control for SMM control protein annotation, biochemical, small-molecule microarray, Alexa647 label, 635/667 nm fluorescence (AID 1118); conditions: BSA-A647 binding, fluorescence 635 nm, higher = more signal;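 also: score merges 667 nm emission intensity and signal-to-noise per printed compound spot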
Albumin (Bos taurus), sequence (P02769 whole entry, looked up): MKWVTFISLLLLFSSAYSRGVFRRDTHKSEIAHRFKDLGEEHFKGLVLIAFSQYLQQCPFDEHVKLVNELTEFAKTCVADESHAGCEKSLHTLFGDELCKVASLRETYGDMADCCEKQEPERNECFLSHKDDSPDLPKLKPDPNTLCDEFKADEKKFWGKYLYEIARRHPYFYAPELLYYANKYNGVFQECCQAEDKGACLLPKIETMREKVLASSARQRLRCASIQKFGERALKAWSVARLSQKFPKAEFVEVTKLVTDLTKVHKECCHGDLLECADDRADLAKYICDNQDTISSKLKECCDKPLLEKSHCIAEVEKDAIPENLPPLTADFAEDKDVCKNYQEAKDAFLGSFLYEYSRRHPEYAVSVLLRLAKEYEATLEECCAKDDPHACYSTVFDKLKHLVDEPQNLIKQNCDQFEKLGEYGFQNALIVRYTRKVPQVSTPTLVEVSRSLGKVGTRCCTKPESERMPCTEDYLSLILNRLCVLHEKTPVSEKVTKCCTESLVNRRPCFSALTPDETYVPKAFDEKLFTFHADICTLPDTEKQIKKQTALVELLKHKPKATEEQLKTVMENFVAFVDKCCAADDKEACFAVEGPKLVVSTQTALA

[1] = small-molecule microarray binders of probe aXIP, primary screen, biochemical, NeuroSMM set, 635/667 nm fluorescence (AID 1119); conditions: higher = more signal, called active from +8 up or from −8 down;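 also: probe is the protein aXip251-270 applied at 1 µg/mL to compound-printed slides; binding of probe to printed compounds measured as 667 nm fluorescence plus signal to noise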
[2] = small-molecule binders of probe aNOTCH3, primary screen, biochemical, small-molecule microarray, 635/667 nm fluorescence (AID 1120); conditions: higher = more signal;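 also: probe is a biotin-tagged antibody raised against NOTCH3 rather than NOTCH3 protein; score merges spot fluorescence near 667 nm with spot signal to noise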
[3] = small-molecule binders of probe aNOTCH2, primary screen, biochemical, small-molecule microarray, 635/667 nm fluorescence (AID 1121); conditions: higher = more signal;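 also: score merges feature fluorescence read at 667 nm with its signal to noise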
[4] = biological target: Carbonic anhydrase 2 (Homo sapiens) (UniProt P00918); experiment: CAII small-molecule binders, profiling panel, biochemical, small-molecule microarray, Alexa647-labelled CAII (AID 1122); conditions: CAII-A647 binding fluorescence, higher = more signal
[5] = COS7 lysate on small-molecule microarray, probe aHis, 635 nm (AID 1123); conditions: COS7 cell lysate, fluorescence, higher = more signal;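 also: z-score combines 667nm fluorescence intensity with signal-to-noise per printed compound spot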
[6] = compound binding in COS7 lysate, probe aLAP1, primary screen, cell lysate, small-molecule microarray (AID 1124); conditions: probe aLAP1, fluorescence, higher = more signal;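 also: lysate comes from COS7 cells expressing LAP1 and is applied at 0.3 µg/mL; score merges spot fluorescence near 667 nm with signal-to-noise over triplicate slides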
Sam68 (KHDRBS1) = experiment: Sam68 small-molecule binders, primary screen, biochemical, small-molecule microarray, 635 nm fluorescence (AID 1125); conditions: small-molecule microarray binding, higher = more signal;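 also: score merges 667 nm channel intensity with signal to noise over triplicate slides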
[7] = system: Chordin-like protein 2 (CHRDL2); experiment: CHRDL2 small-molecule binders, primary screen, biochemical, small-molecule microarray, 635 nm fluorescence (AID 1126); conditions: small-molecule microarray binding, fluorescence 635 nm; higher = more signal;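 also: printed compound slides probed with Chrdl2 protein at 4 µg/mL for 1 h at 4 C; score merges 667 nm emission intensity with signal to noise over three replicate slides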
[8] = biological target: Concanavalin-A (Canavalia ensiformis) (UniProt P02866); experiment: ConA small-molecule binders, primary screen, artefact control for SMM control protein annotation, biochemical, small-molecule microarray, Alexa647 label, 635 nm (AID 1127); conditions: ConA-A647 binding fluorescence, higher = more signal;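 also: z combines 667 nm emission intensity with signal-to-noise across three replicate slides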
Concanavalin-A (Canavalia ensiformis), sequence (P02866 whole entry, looked up): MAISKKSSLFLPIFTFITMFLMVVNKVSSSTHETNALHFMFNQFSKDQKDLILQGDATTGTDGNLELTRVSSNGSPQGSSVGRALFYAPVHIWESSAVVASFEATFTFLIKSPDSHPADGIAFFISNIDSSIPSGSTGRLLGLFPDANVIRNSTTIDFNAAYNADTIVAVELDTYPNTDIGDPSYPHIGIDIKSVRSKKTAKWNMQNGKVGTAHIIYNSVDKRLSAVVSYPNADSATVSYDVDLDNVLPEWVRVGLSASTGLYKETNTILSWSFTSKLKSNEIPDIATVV

SMILES	composite z-score (Albumin (Bos taurus))	composite Z-score [1]	composite z-score [2]	composite z-score [3]	composite z-score [4]	composite z-score [5]	composite z-score [6]	composite z-score (Sam68 (KHDRBS1))	composite z-score [7]	composite z-score [8]
C=CC[C@@]1(C(=O)N(C)C)N=C(c2ccc(OCCCO)cc2)O[C@@H]1c1ccccc1N=[N+]=[N-]	0.757	0.149 (inactive)	0.37	0.209	0.588	3.01	1.2	1.3	-0.344	1.18
COc1ccc(C(=O)Nc2cccc(CN3C(=O)[C@]4(O[C@H](CCO)[C@@H]([Si](C)(C)c5ccc(OC)cc5)[C@@H]4C)c4ccccc43)c2)cc1	0.0296	-0.494 (inactive)	0.0297	-0.112	0.41	0.787	0.593	1.21	0.379	1.13
COc1cc2c(cc1OC)CN(C(=O)[C@H]1[C@@H]3C(=O)O[C@@H](c4ccccc4)[C@@H](c4ccccc4)N3[C@@H](c3ccc(O)cc3)[C@]13C(=O)Nc1ccc(C#CCNC(N)=O)cc13)CC2	-0.176	-0.136 (inactive)	0.0397	-0.165	0.169	0.103	0.523	-0.0579	0.702	0.212
Cc1ccc(S[C@]2(C(=O)NCCN3CCOCC3)CC(=O)N(Cc3ccccc3Cl)[C@@H]2c2ccc(CO)cc2)cc1	0.429	-0.0407 (inactive)	-0.0362	-0.133	0.686	0.776	0.0897	-0.541	-1.2	-0.199
O=C1OCCC/C=C\[C@H]2OC34C=CCN(c5ccc6ccccc6c5)C(=O)[C@H]3N(CCCCCCO)C(=O)[C@@H]4C12 (stereo not given in full)	0.0499	0.611 (inactive)	-0.256	-0.163	0.946	-0.0749	0.978	-0.468	-1.65	-0.83
COCCCNC(=O)[C@@]1(Cc2ccccc2N=[N+]=[N-])N=C(c2ccc(OCCCO)cc2)O[C@H]1c1ccccc1N=[N+]=[N-]	0.964	0.328 (inactive)	0.386	0.149	0.58	2.76	0.889	1.29	-0.0927	1.1
O=C1NCC(=O)N2[C@@H]1C[C@@H](C(=O)O)[C@H]2c1cccc(OCCO)c1	-0.175	10.2 (active)	2.12	1.12	0.628	5.25	1.03	1.33	1.6	0.945
CN(C)CCCNC(=O)[C@@]1(c2ccc([N+](=O)[O-])cc2)CC(=O)N(C2CCCCC2)[C@@H]1c1ccc(CO)cc1I	-0.13	-0.75 (inactive)	-0.128	-0.124	0.397	1.7	0.742	1.34	0.096	1.15
COC(=O)[C@@]1(Cc2ccccc2)[C@H]2c3cc(C(=O)N(C)C)n(CCSCCO)c3C[C@H]2CN1C(=O)c1ccccc1	0.569	0.376 (inactive)	0.0893	0.0577	0.801	2.26	-0.154	0.555	-0.25	0.523
O=C1C2C=CC(C(O)c3c(F)cccc3Cl)N(Nc3ccccc3)C2C(=O)N1c1ccccc1 (stereo not given)	0.876	0.229 (inactive)	0.418	0.014	0.382	2.81	0.045	1.31	-0.3	1.14
CCOC(=O)[C@H]1C/C=C/C[C@H](C(=O)OCC)C(=O)O[C@H]2[C@@H](OC)O[C@H](CO)[C@@H](OC(=O)Nc3ccc(C#N)cc3)[C@@H]2OC1=O	0.842	0.941 (inactive)	-0.307	-0.159	0.607	0.823	0.603	0.171	-0.619	-0.175
O=C1OCC=C[C@H]2OC34C=CCN(c5ccc6ccccc6c5)C(=O)[C@H]3N(CCCCCCO)C(=O)[C@@H]4[C@@H]12 (stereo not given in full)	0.39	0.164 (inactive)	-0.241	-0.0472	0.837	0.818	0.941	-1.42	-0.677	-0.486
COc1ccc([Si](C)(C)[C@H]2[C@H](CC(=O)N3Cc4ccccc4C[C@H]3CO)O[C@@]3(C(=O)N(Cc4ccc(N5CCC5=O)cc4)c4ccccc43)[C@@H]2C)cc1	0.402	-0.39 (inactive)	-0.0014	0.581	0.516	1.51	1.19	1.29	1.4	1.13
O=C1OCCC/C=C\[C@H]2OC34C=CCN(CCN5CCOCC5)C(=O)[C@H]3N(CCCO)C(=O)[C@@H]4C12 (stereo not given in full)	-0.843	0.546 (inactive)	-0.182	-0.178	0.888	3.72	1.6	-0.284	-0.575	0.167
C=CCOC(=O)[C@H]1[C@@H]2C(=O)O[C@@H](c3ccccc3)[C@@H](c3ccccc3)N2[C@@H](c2ccc(OCCOC(=O)[C@@H]3C[C@@H]4C(=O)N[C@@H](CCCC[N+](C)(C)C)C(=O)N4[C@@H]3c3ccc(O)cc3)cc2)[C@]12C(=O)Nc1ccccc12	0.0987	0.0848 (inactive)	0.011	-0.171	0.624	0.875	0.284	1.31	1.08	1.12
CN1C(=O)C2C=CC(C(O)C3CCCCC3)N(Nc3ccc([N+](=O)[O-])cc3[N+](=O)[O-])C2C1=O (stereo not given)	0.892	-0.131 (inactive)	0.23	0.0302	0.732	2.62	0.605	1.31	-0.384	0.955
COC(=O)[C@@]1(Cc2ccccc2)[C@H]2c3cc(C(=O)N4CCCC4)n(Cc4cccc5ccccc45)c3C[C@H]2CN1C(=O)c1ccccc1	0.942	0.304 (inactive)	1.44	0.707	0.741	1.54	0.539	0.621	-0.975	0.308
CS(=O)(=O)CCOC(=O)C1=CC(CCCO)=CC(c2ccc(CN3CCCC3)cc2)N(Cc2cc3c(cc2Br)OCO3)C=C1C(=O)OCCS(C)(=O)=O (stereo not given)	0.649	1.09 (inactive)	0.165	-0.0163	0.804	1.78	1.31	1.31	0.373	1.08
O=C1NC(=O)C2C1C=CC(C(O)Cc1ccccc1)N2Nc1ccc(Cl)cc1Cl (stereo not given)	0.809	-0.082 (inactive)	0.198	-0.11	0.803	2.07	-0.226	-1.18	-1.15	-0.652
C=C(/C(=C/C[C@@H](OC(C)=O)c1ccc(OCCO)cc1)c1cnc2ccccc2c1)C(C)C	0.444	-0.199 (inactive)	-0.0362	-0.17	0.425	0.387	-0.0638	0.713	0.159	0.806
COCCCNC(=O)[C@@]1(Cc2ccccc2)N=C(c2ccc(OCCCO)cc2)O[C@H]1c1ccccc1	0.893	1.14 (inactive)	0.374	0.308	0.79	2.9	-0.0127	1.29	-1.1	1.12
O=C1C2C=CC(C(O)C3CCCCC3)N(Nc3ccc([N+](=O)[O-])cc3)C2C(=O)N1c1ccccc1 (stereo not given)	0.674	-0.0746 (inactive)	-0.366	-0.197	0.57	2.53	0.499	1.29	-1.2	0.909
O=C1C2C=CC(C(O)C(c3ccccc3)c3ccccc3)N(n3cnnc3)C2C(=O)N1Cc1ccccc1 (stereo not given)	0.057	0.0479 (inactive)	0.116	-0.0294	0.635	2.61	0.599	1.3	0.121	1.07
CCOC(=O)C[C@H]1[C@H](OC(=O)Cc2ccc3c(c2)OCO3)[C@@H](NC(=O)c2ccc(-c3ccccc3)cc2)c2cc(OCCCO)ccc2N1C(=O)c1ccc2ccccc2n1	0.238	-0.549 (inactive)	-0.112	-0.182	0.0289	0.1	0.0968	0.202	0.415	0.643
CCCCC(=C=CC[C@@H](O)c1ccccc1OCCO)CCO	0.694	0.35 (inactive)	-0.0321	-0.0928	0.726	1.1	0.257	0.0301	-0.638	-0.382
C=CCN1C(=O)[C@]2(O[C@H](CCO)[C@@H]([Si](C)(C)c3ccc(OC)cc3)[C@@H]2C)c2cc(N3C(=O)c4cccc5cccc3c45)ccc21	0.634	-0.106 (inactive)	-0.0377	-0.0956	0.542	0.808	0.0553	0.838	0.0493	0.795
